Assay outcomes as filed in PubChem BioAssay.
The list is not random: actives were taken first. Their share in the collection is about 9%.
HPGD inh – qHTS Assay for Inhibitors of HPGD (15-Hydroxyprostaglandin Dehydrogenase). 15-hydroxyprostaglandin dehydrogenase [NAD(+)] (Homo sapiens), P15428. purified HPGD, NADH fluorescence kinetic, PGE2 substrate. Potency, µM, actives largely listed as inhibitors. actives 4.3% (n = 150,000)
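20 nM HPGD preincubated 15 min at room temperature with compound in 50 mM Tris-HCl pH 8, 0.01% Tween 20. Started with 1 mM NAD+ and 30 uM prostaglandin E2; NADH fluorescence (360/450 nm) read 5 times over 30-s intervals, last minus first.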
IMPase cell inh – qHTS Assay for Identifying the Cell-Membrane Permeable IMPase Inhibitors; Inositol monophosphatase 1 (Rattus norvegicus), P97697; CHO-M1 cells, IP1 accumulation, HTRF TR-FRET ratio; inhibition (IP1 accumulation), % at 46.1 µM; 120,000 tested, under 10 active; AID 901, 2007; active = well fitted curve in the direction sought with a large enough effect in the signal ratio, not every such curve was filed as active; inconclusive = small, poorly fitted or top-dose-only effect, or a change in a side signal; inactive = no such curve, though single readings can be large or run the other way; the % refers to the signal ratio;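 also: cells stimulated with carbachol in lithium chloride buffer; higher means more IMPase inhibition seen as more IP1 and lower FRET ratio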
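The IP-One HTRF competitive assay in carbachol-stimulated CHO-M1 cells quantifies cellular IP1. Compounds spanned up to 46 uM final, and activity is expressed as AC50 from concentration-response fits of the ratio and donor data.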
ALDH1A1 block – qHTS Assay for Inhibitors of Aldehyde Dehydrogenase 1 (ALDH1A1). Aldehyde dehydrogenase 1A1 (Homo sapiens), P00352. Potency, µM (series often up to 75.3 µM), hits mostly inhibitors. actives 7.3% (n = 220,000). Purified ALDH1A1, NADH fluorescence, propionaldehyde substrate. AID 1030, 2008
Target sequence (P00352 whole entry, looked up): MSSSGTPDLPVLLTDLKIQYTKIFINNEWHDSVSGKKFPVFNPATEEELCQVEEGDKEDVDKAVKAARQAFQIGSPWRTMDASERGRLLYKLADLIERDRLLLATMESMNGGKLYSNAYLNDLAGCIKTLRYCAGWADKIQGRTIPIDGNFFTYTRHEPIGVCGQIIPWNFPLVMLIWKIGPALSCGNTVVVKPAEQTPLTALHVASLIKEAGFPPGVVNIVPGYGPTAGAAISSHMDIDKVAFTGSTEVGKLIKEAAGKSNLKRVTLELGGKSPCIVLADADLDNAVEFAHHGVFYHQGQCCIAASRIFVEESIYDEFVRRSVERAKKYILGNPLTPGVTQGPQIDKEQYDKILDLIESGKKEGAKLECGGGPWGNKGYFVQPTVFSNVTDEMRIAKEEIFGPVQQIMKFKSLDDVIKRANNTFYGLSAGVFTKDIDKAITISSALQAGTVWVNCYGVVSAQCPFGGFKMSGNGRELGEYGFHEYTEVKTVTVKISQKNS
A number is an active result; - = inactive; ? = inconclusive; . = no result given. Unless noted, calls follow the shape of the dose curve; as a rule, active = well fitted inhibition curve with a large enough effect (not every such curve was filed as active); inconclusive = small, poorly fitted or top-dose-only effect, or another doubt; inactive = no such curve, though single readings can be large or run the other way.

SMILES	HPGD inh	IMPase cell inh	ALDH1A1 block
COc1ccc(NC(=O)c2sc(SCc3ccccc3)nc2N)cc1	?	-	13µM
O=C(Cn1cnc2ccccc2c1=O)Nc1ccc(-c2nnc3n2CCCCC3)cc1	13µM	-	14µM
CCN(CC)S(=O)(=O)c1ccc(OC)c(NC(=O)c2cccc(C)c2[N+](=O)[O-])c1	.	.	5.62µM
CN1CCCC(C(=O)C(C#N)c2ccccc2)C1 (stereo not drawn)	-	-	-
CSc1nc(-c2ccco2)nn1C(=O)c1ccco1	-	-	-
O=C(CCNS(=O)(=O)c1ccc2c(c1)CCC(=O)N2)NCc1ccc2c(c1)OCO2	-	-	-
O=C(N1CCCCC1)N1CCN(c2ccc(Cl)cc2)CC1	?	-	7.94µM
CC(C)c1nnc(NC(=O)C2CCCN2C(=O)Nc2ccccc2[N+](=O)[O-])s1 (stereo not drawn)	.	.	-
C#CC(C)(CC)NC(=O)c1cc2nc(C3CC3)cc(C(F)(F)F)n2n1 (stereo not drawn)	.	.	-
O=C(NCC1CCCO1)C(c1ccc(F)cc1)N(Cc1ccc2c(c1)OCO2)C(=O)c1ccc(CN2CCOCC2)o1 (stereo not drawn)	.	.	-
COc1ccc(N2CCN(C(C)C(=O)Nc3nnc(C)s3)CC2)cc1 (stereo not drawn)	.	.	-
CN=C1CC(SC)=C1c1ccc(C)cc1	-	-	-
COc1ccc(C2C(C(=O)NCc3ccco3)CCC(=O)N2c2ccc(OC)cc2)cc1 (stereo not drawn)	-	-	11.2µM
CCS(=O)(=O)n1nc(-c2ccco2)nc1SC	8.91µM	?	22.4µM
O=[N+]([O-])c1cccc(/C=N/NC2=NS(=O)(=O)c3ccccc32)c1	.	.	-
CCCS(=O)(=O)N1CCC(C(=O)NC2CCC(C)CC2)CC1 (stereo not drawn)	.	-	12.6µM
O=C(C1=C(O)C(=O)N(CCc2ccccc2)C1c1cccs1)c1ccco1 (stereo not drawn)	.	.	-
COCCOC(=O)c1c(NC(=O)CNCc2ccco2)sc(C(N)=O)c1C	.	.	10µM
COc1cccc(C(=O)NCC(=O)N/N=C/c2ccc(OC(=O)c3cccs3)c(OC)c2)c1	-	.	-
Cc1cccc(NC(=O)c2onc3c2CCCC3)c1C	-	-	-
C=CCc1ccc(OCCCOc2ccc(C(=O)O)cc2)c(OC)c1	.	.	-
CCOC(=O)C1(Cc2ccccc2C)CCCN(C(=O)CCc2cccnc2)C1 (stereo not drawn)	.	.	-
NNc1nc(N)c2c(n1)-c1ccccc1CC21CCCC1	?	-	?
CSc1c(CC(=O)Nc2ccccc2C(F)(F)F)n(Cc2ccccc2)c2ccccc12	-	.	-
CCCCOC(=O)C1=C(C)Nc2nnnn2C1c1ccccc1Cl (stereo not drawn)	-	-	0.447µM
SMILES	HPGD inh	IMPase cell inh	ALDH1A1 block
Cc1noc(C)c1C(=O)N1CCN(C(=O)c2sc3cc(Cl)ccc3c2Cl)CC1	-	-	?
O=C(NC12CC3CC(CC(C3)C1)C2)OCCNC1CCCCC1	.	.	-
CCOC(=O)c1ccccc1OCc1cc(/C=N/n2cnnc2)ccc1OC	-	-	-
Cc1ccccc1NC(=O)NCCN1C(=O)C2C3C=CC(C3)C2C1=O (stereo not drawn)	-	-	-
O=[N+]([O-])c1cccc(/C=N\N=C2c3ccccc3-c3ccccc32)c1O	28.2µM	-	-
Oc1ccccc1	-	.	-
C/C(=C1/SC(=S)N(CCC(=O)O)C1=O)c1ccc(O)cc1	17.8µM	-	?
CCc1ccc(NC(=O)c2ccc(C3SCC(=O)N3CCc3ccccc3)cc2)cc1 (stereo not drawn)	-	-	?
COc1ccccc1CNC(=O)CCCc1ccccc1	?	.	-
COc1ccc(Br)cc1C(=O)Nc1ccc(-c2nc3ncccc3o2)cc1C	.	-	.
COC(=O)C1=C(C(=O)OC)[C@@H]2N(Cc3ccccc3)c3ccccc3[C@@]23C[C@@H](C(=O)OC)N(C(=O)NCc2ccccc2)C3=C1	-	.	-
Cc1ccc(CNC(=O)C(=O)Nc2nccs2)cc1	.	.	-
CN(C)c1ccc(NC(N)=S)cc1	-	.	11.9µM
CSc1cccc(CN2CCN(Cc3ccc(F)c(F)c3)C(CCO)C2)c1 (stereo not drawn)	.	.	-
CCOc1cc2c(cc1OCC)C(c1c(F)cccc1Cl)CC(=O)N2 (stereo not drawn)	.	-	.
COc1cc(C=C(C(C)=O)C(C)=O)ccc1O	-	-	-
O=C(NN=C1C2CC3CC(C2)CC1C3)c1cccs1	-	-	20µM
CCNC(=O)CCC(N)C(=O)O (stereo not drawn)	-	.	-
CC(=O)c1ccc(S(=O)(=O)Nc2cc3c(cc2C(C)=O)OCO3)cc1	.	.	-
